Results filed as inconclusive are left out. Calls of active or inactive are those of the source. Calls follow the shape of the dose curve; as a rule, active = well fitted curve in the direction sought with a large enough effect; inconclusive = small, poorly fitted or top-dose-only effect, or another doubt; inactive = no such curve, though single readings can be large or run the other way.
Potency is read from the fitted curve at half-maximal effect.

The assay has as its system NanoLuc luciferase (engineered Oplophorus gracilirostris luciferase). As to the kind of experiment: Confirmatory Nanoluciferase (NLuc) qHTS assay for identification of artifact compounds. As to activity change, negative = inhibition: % of control where 0% means no effect. The following applies: secreted NLuc in S16 cell medium, luminescence, 5 min; series mostly up to 39 µM; activity change, negative = inhibition: at the top concentration. In outline: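 Conditioned medium from NLuc-expressing S16 cells (diluted 1:55) was incubated with compounds for 15 min at room temperature. Nano-Glo substrate (1:100) was then added, and luminescence was read after 5 min.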
On the technique in general: Quantitative high-throughput screening tests each substance at several concentrations.
As for `CCC(C(=O)NCc1cc(OC)ccc1OC)n1nc(C)c2sc3ccccc3c2c1=O` (stereo not drawn), the “activity change, negative = inhibition” value is -11.2% (inactive).

Consider `CCSc1ncc(Cl)c(C(=O)Nc2c(C(=O)Nc3cccc(C)c3)oc3ccccc23)n1`, for which the “activity change, negative = inhibition” value is -9.49% (inactive).

As to `CC(C)C[C@H](NC(=O)[C@H](Cc1ccccc1)NC(=O)CNC(=O)CNC(=O)[C@@H](N)Cc1ccc(O)cc1)C(=O)N[C@@H](CCCN=C(N)N)C(=O)N[C@@H](CCCN=C(N)N)C(=O)N[C@@H](CCC(N)=O)C(=O)N[C@@H](Cc1ccccc1)C(=O)N[C@@H](CCCCN)C(=O)N[C@H](C(=O)N[C@H](C(=O)N[C@H](C(=O)O)[C@@H](C)O)C(C)C)C(C)C`, the activity change, negative = inhibition was 9.86% [at 4.32 µM] (inactive).

`COc1ccccc1CNC(=O)c1nn(-c2ccc(C)cc2)c(=O)c2c1c1ccccc1n2C`: the “activity change, negative = inhibition” value is -1.11% (inactive).

For `Cc1nc2nc(CNC(=O)OC(C)(C)C)nn2c(C)c1CCC(=O)NCc1ccccc1Cl`, the “activity change, negative = inhibition” value is 4.97% (inactive).

Take `O=C(Oc1ccccc1Cl)c1cc(-c2ccc3c(c2)OCCO3)on1`: the Potency is 1540 nM (active).

For the compound `Cc1ccc(CSc2ncccc2C(=O)O)cc1`, the “activity change, negative = inhibition” value was -19.5% (inactive).

In the case of `O=C(OCc1ccccc1)c1ccccc1O`, the “activity change, negative = inhibition” value was 0.921% (inactive).

As to `CCCN(C(=O)Cc1c(C(=O)O)[nH]c2ccc(Cl)cc12)c1ccc(OCC)cc1`, the “activity change, negative = inhibition” value was -2.15% (inactive).

For the compound `COc1ccc(NC(=O)c2cnn3c(-c4ccccc4)cc(C)nc23)cc1`, the “activity change, negative = inhibition” value is -17.3% (inactive).

Regarding `COc1ccc(CCNC(=O)Cn2cc(C(=O)c3ccc(F)cc3)c(=O)c3ccc(C)nc32)cc1OC`, the “activity change, negative = inhibition” value is -3.94% (inactive).

On to `Cc1c(Cl)cccc1NC(=O)N1CCOc2ccccc21`, for which the “activity change, negative = inhibition” value is -2.38% (inactive).

For the compound `O=C(Nc1noc2ccccc12)c1c(F)cccc1F`, the “activity change, negative = inhibition” value was -3.71% (inactive).

In the case of `Cc1c(NC(=O)C(C)(C)C)cccc1-c1nc2ccccc2s1`, the “activity change, negative = inhibition” value is -11.2% (inactive).

On to `CCOC(=O)C1=C(CNCc2ccc(Cl)cc2)NC(=O)NC1c1ccccc1` (stereo not drawn), for which the “activity change, negative = inhibition” value was -27.2% (inactive).

With `Cc1ccc(NC(=O)c2ccc(Br)cc2)c(C(=O)c2ccccc2)c1`, the “activity change, negative = inhibition” value was -3.05% (inactive).

Consider `Cc1ccc(NC(=O)Cn2c(=O)n(CCC(=O)NCCc3ccccc3)c(=O)c3ccccc32)cc1`, for which the “activity change, negative = inhibition” value is -10.7% (inactive).

Regarding `Oc1ccc(-c2csc(-c3ccc(F)cc3)n2)c(O)c1`, the “activity change, negative = inhibition” value was -9.63% (inactive).

In the case of `O=C(Nc1ccc(Br)cc1)c1cccc(C(=O)Nc2ccc(Br)cc2)c1`, the “activity change, negative = inhibition” value was -2.91% (inactive).

Take `O=C(CSc1nc(-c2ccccc2)cn1-c1ccccc1)Nc1ccccc1`: the “activity change, negative = inhibition” value is -12.3% (inactive).

Turning to `CCOc1ccc(-c2cc(NC(=O)Nc3ccccc3Cl)c(C(=O)OC)s2)cc1`, the “activity change, negative = inhibition” value is -5.11% (inactive).

As for `CC(=O)Nc1cc(-c2ccccc2)nn1Cc1cccc(Cl)c1`, the “activity change, negative = inhibition” value was -0.214% (inactive).

For `CCc1ccc(Cn2c(CNS(=O)(=O)c3ccc(Cl)s3)nc3cccnc32)cc1`, the “activity change, negative = inhibition” value was -7.88% (inactive).

Consider `CCOc1ccc(CCNC(=O)c2cnc3c(-c4ccccc4)c(C)nn3c2C)cc1OCC`, for which the “activity change, negative = inhibition” value was -1.56% (inactive).

With `Cc1cc(C)cc(NC(=O)CSc2oc(-c3cccs3)nc2S(=O)(=O)c2ccccc2)c1`, the “activity change, negative = inhibition” value is -14.4% (inactive).

Consider `COc1ccc(C(=O)Nc2ccc(-c3nc4ncccc4o3)cc2)cc1`, for which the “activity change, negative = inhibition” value was -15.3% (inactive).

Consider `Cc1cc(NC(=O)Nc2cccc(-c3ccncc3)n2)ccc1Cl`, for which the “activity change, negative = inhibition” value is -2.7% (inactive).

`CC(=O)S[C@H]1CC2=CC(=O)CC[C@@]2(C)[C@H]2CC[C@@]3(C)[C@H](CC[C@]34CCC(=O)O4)[C@@H]12`: the “activity change, negative = inhibition” value is -2.1% [at 19.8 µM] (inactive).

The record behind these values is PubChem BioAssay AID1845224 (National Center for Advancing Translational Sciences (NCATS), 2023).
